Among the data in PubChem BioAssay are composite z-score values, retold here.

For the assay, the target named is Follistatin-related protein 3 (Homo sapiens) (UniProt O95633). The assay is described as follows: FSTL3 binders on small-molecule microarrays, primary screen, biochemical, small-molecule microarray, 635 nm fluorescence (AID 1105).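 Further: score merges emission near 667 nm and signal to noise per printed spot across three slides.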 The note with it: FSTL3 binding, higher = more signal.
Chain of Follistatin-related protein 3 (Homo sapiens) (O95633 whole entry, looked up): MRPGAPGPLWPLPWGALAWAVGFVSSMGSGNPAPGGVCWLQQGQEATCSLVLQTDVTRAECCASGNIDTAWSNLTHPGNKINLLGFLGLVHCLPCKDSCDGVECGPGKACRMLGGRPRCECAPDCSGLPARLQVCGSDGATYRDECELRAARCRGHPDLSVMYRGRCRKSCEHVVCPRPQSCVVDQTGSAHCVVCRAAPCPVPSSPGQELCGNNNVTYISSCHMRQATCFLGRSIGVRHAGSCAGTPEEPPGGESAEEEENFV
In the case of `C=C1C(=O)C=C2CN(C(=O)c3ccccc3)[C@@](Cc3ccc(OC)cc3)(C(=O)OC)[C@@H]12`, the composite z-score came out at 1.37. As for `COC(=O)[C@@]1(Cc2ccc(F)cc2)[C@H]2c3cc(C(=O)N(C)C)n(C)c3C[C@H]2CN1C(=O)c1ccccc1`, the figure is -0.125; as for `COCCCNC(=O)[C@@]1(CCS(=O)(=O)c2ccccc2)COC(c2ccc(OCCCO)cc2)=N1`, -0.0346; as for `CO[C@H]1O[C@H](CO)[C@@H](OC(=O)Nc2ccc3c(c2)OCO3)[C@H](OC(=O)Nc2ccccc2-c2ccccc2)[C@H]1OC(=O)Nc1ccccc1-c1ccccc1`, 0.398.

Consider `NC(=O)N1C(=O)C2C(C1=O)C1C=C(CCCO)C2C(C2CC2)N1Cc1sc2ccccc2c1Cl` (stereo not drawn), for which the composite z-score was 0.808. For the compound `C=CC[C@@]1(C(=O)OC)N=C(c2ccc(OCCCO)cc2)O[C@@H]1c1ccccc1N=[N+]=[N-]`, the composite z-score is 1.22.

Consider `C=CCC(OC(C)=O)[C@@H]1[C@@H](N(Cc2ccc(-c3ccccc3)cc2)C(=O)c2cccc3ccccc23)c2cc(OCCCO)ccc2N1C(=O)Cc1ccc(OC)cc1` (stereo partly drawn), for which the composite z-score came to 0.13.

Compound `CCOc1cc(C(O)C2C=CC3C(=O)N(c4ccccc4)C(=O)C3N2Nc2ccccc2F)ccc1O` (stereo not drawn) showed a composite z-score of -0.271. As for `C=CCC(OC(C)=O)[C@@H]1[C@@H](N(Cc2cc3ccccc3o2)C(=O)c2cccc3ccccc23)c2cc(OCCCO)ccc2N1C(=O)c1ccc2ccccc2n1` (stereo partly drawn), the figure is -0.0659; as for `COc1ccc(C(O)C2C=CC3C(=O)N(C)C(=O)C3N2N(c2ccccc2)c2ccccc2)cc1` (stereo not drawn), 0.585; as for `O=C1O[C@@H](c2ccccc2)[C@@H](c2ccccc2)N2[C@@H](c3ccc(OCCO)cc3)[C@]3(C(=O)Nc4ccc(C#CC5(O)CCCCCC5)cc43)[C@@H](C(=O)Nc3nc4ccccc4s3)[C@H]12`, 1.38. `COCCOC(=O)N1C(=O)[C@@]2(c3cc(C#CCCO)ccc31)[C@H](C(N)=O)[C@H]1C(=O)O[C@H](c3ccccc3)[C@H](c3ccccc3)N1[C@@H]2c1ccccc1OCCO` registered a composite z-score of 0.911. The compound `CC1CC/C=C\[C@H]2OC34C=CCN(C(C)(C)C)C(=O)[C@H]3N(CCCO)C(=O)[C@@H]4C2C(=O)O1` (stereo partly drawn) returned a composite z-score of -0.943. As for `COc1ccc([Si](C)(C)[C@H]2[C@H](CC(=O)N3Cc4ccccc4C[C@H]3CO)O[C@@]3(C(=O)N(C)c4ccccc43)[C@@H]2C)cc1`, the figure is 1.4.

The compound `Cc1ccc(S[C@]2(C(=O)NCCCN(C)C)CC(=O)N(C3Cc4ccccc4C3)[C@@H]2c2ccc(CO)cc2I)cc1` came in with a composite z-score of -0.335. The compound `O=C1O[C@H](c2ccccc2)[C@H](c2ccccc2)N2[C@H]1[C@@H](C(=O)N1CCN(c3ncccn3)CC1)[C@]1(C(=O)Nc3ccc(C#CCCO)cc31)[C@H]2c1ccc(O)cc1` gave a composite z-score of 0.0936.

In turn, `[N-]=[N+]=Nc1ccccc1C[C@]1(C(=O)N2CCOCC2)N=C(c2ccc(OCCCO)cc2)O[C@H]1c1ccccc1N=[N+]=[N-]` displayed a composite z-score of 1.47.

In turn, `COc1ccc(C(=O)Nc2ccc(CN3C(=O)[C@@]4(O[C@@H](CCn5cc(CCO)nn5)[C@H]([Si](C)(C)c5ccc(OC)cc5)[C@H]4C)c4ccccc43)cc2)cc1` returned a composite z-score of 1.28. The same measure for `NC(=O)NCC#Cc1ccc2c(c1)[C@]1(C(=O)N2)[C@H](c2ccc(OCCO)cc2)N2[C@H](c3ccccc3)[C@H](c3ccccc3)OC(=O)[C@H]2[C@@H]1C(=O)NC[C@H](O)c1ccccc1`: -0.216; for `O=C1[C@H]2C=C(I)[C@H](C[C@@H]2c2ccccc2)[C@@]12CO2`: -0.461. `CC(C)NC(=O)[C@@H]1c2ccccc2C(=O)N(Cc2ccc(OC(F)(F)F)cc2)[C@H]1c1ccc(CO)cc1`: the composite z-score came out at 1.37. As for `COc1ccc([Si](C)(C)[C@H]2[C@H](CC(=O)N3Cc4ccccc4C[C@H]3CO)O[C@@]3(C(=O)N(c4ccccc4)c4ccccc43)[C@@H]2C)cc1`, the figure is 1.45; as for `CC(C)(C)N1CC=CC23O[C@@H]4/C=C\CCCOC(=O)C4[C@H]2C(=O)N(CCCO)[C@@H]3C1=O` (stereo partly drawn), -0.996; as for `O=C1C2C=CC(C(O)c3ccc([N+](=O)[O-])cc3)N(Nc3ccccc3F)C2C(=O)N1c1ccccc1` (stereo not drawn), 0.313.

Compound `COc1ccccc1CN1C(=O)c2ccccc2[C@](Cc2ccccc2I)(C(=O)NCC(C)C)[C@@H]1c1ccc(CO)cc1` showed a composite z-score of -0.408. Consider `C=C(CCCC)/C(=C/C[C@H](OC(=O)c1ccncc1)c1ccc(OCCO)cc1)c1cnc2ccccc2c1`, for which the composite z-score worked out at 1.45. `CCCC[C@H]1C[C@@H]1[C@@H]1N(C(C)=O)[C@H](c2cccc(OC)c2)CC12CC2` returned a composite z-score of 0. As to `O=C1O[C@H](Cc2ccccc2)[C@@H]2[C@H]3C=CCCC=C3CN2[C@H]1Cc1ccc(O)cc1`, the composite z-score is -0.17.
